We go through 38 compounds from PubChem BioAssay (EPA / NIEHS).

Where “and” joins values, the source holds several entries; their conditions need not be identical. Identical values can stand only once. Results filed as inconclusive are left out. A structure can be active in one record and inactive in another. Calls of active or inactive are those of the source. Rule for the calls: active = hit-call score of the fitted dose curve at least 0.9, where 1 is the maximum; inconclusive = response in the unintended direction; inactive = score below 0.9.

This assay can be described thus: ATG_XTT_Cytotoxicity: Cytotoxicity Assessment in the Attagene TRANS-FACTORIAL HepG2 Assay (AID 2283584).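 For AC50: cells exposed to compound for 24 h before reading; active means loss of viability signal versus DMSO baseline.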 How it is done:
ATG_XTT_Cytotoxicity is a cell-based, single-readout assay that uses HepG2, a human liver cell line, with measurements taken at 24 hours after chemical dosing in a 24-well plate.ATG_XTT_Cytotoxicity is one of one assay component(s) measured or calculated from the ATG_XTT_Cytotoxicity assay. It is designed to make measurements of cell number, a form of viability reporter, as detected with […] signals by XTT cytotoxicity assay technology.Data from the assay component ATG_XTT_Cytotoxicity was analyzed into 1 assay endpoint. This assay endpoint, ATG_XTT_Cytotoxicity, was analyzed in the positive analysis fitting direction relative to DMSO as the negative control and baseline of activity. Using a type of viability reporter, loss-of-signal activity can be used to understand changes in the viability. Furthermore, this assay endpoint can be referred to as a primary readout, because the performed assay has only produced 1 assay endpoint. To generalize the intended target to other relatable targets, this assay endpoint is annotated to the cell cycle intended target family, where the subfamily is cytotoxicity.
Human liver HepG2 cells are transiently transfected with multiple reporter transcription units (MRTUs) in 6-well plates using FuGene 6 reagent (Roche; 3 ml FuGene/1 mg DNA). The MRTU constructs are regulated by a cis-regulating element (promoter). […] A major difference between the CIS and TRANS system is that in CIS activities of endogenous TFs are measured, whereas the TRANS assay evaluates changes in activities of exogenous, chimeric NR-Gal4 proteins. […] At the end of 24 hour incubation, total RNA was isolated using TriZol reagent (Invitrogen). The isolated RNA is then reverse-transcribed using oligo(dT) primer and Mo-MLV reverse transcriptase (Invitrogen) with DNAse I (Ambion) treatment for 30 min. The one-tenth of the produced cDNA was amplified by PCR using Taq DNA polymerase (Invitrogen) and two reporter sequence-specific primers. The PCR products were fluorescently labeled by primer extension with 6-arboxyfluorescein (6-FAM) 5'-labeled reporter sequence-specific primer (2 min at 95 C, 20 s at 68 C and 10 min at 72 C) and these products were digested with 5U of HpaI (New England Biolabs) for 2h at 37 C. The fragments were purified using Qiaquick PCR columns (Qiagen), analyzed on an ABI 3130xL genetic analyzer (Applied Biosystems) with peak positions identified by using a set of X-rhodamine (ROX)-labeled MapMarker1000 molecular weight standards (BioVentures). The raw capillary electrophoresis data was processed using Attagraph software (Attagene).
Regarding `COP(=O)(OC)O/C(=C\Cl)c1cc(Cl)c(Cl)cc1Cl`, the compound was called inactive.

`O=C(CCl)CCl`: the compound was called inactive.

With `ClCC(Cl)CCl`, the call was inactive.

Take `CC(C#N)CCC#N` (stereo not given): the compound was called inactive.

Consider `O=C1C2(Cl)C3(Cl)C4(Cl)C(Cl)(Cl)C5(Cl)C3(Cl)C1(Cl)C5(Cl)C24Cl` (stereo not given), for which the AC50 was 31.8 µM (active) and 35.1 µM (active); the compound was classed as inactive.

On to `CC(C)c1cccc(C(C)C)c1O`, for which the compound was classed as inactive.

Turning to `Clc1nc(Cl)nc(Cl)n1`, the compound was called inactive.

Consider `NC(=S)Nc1ccccc1`, for which the result was inactive.

For `CC1CN1P(=O)(N1CC1C)N1CC1C` (stereo not given), the compound was classed as inactive.

For the compound `CCCCCCCCSC(=O)Oc1cc(Cl)nnc1-c1ccccc1`, the outcome was inactive.

For `O=C(O)C(F)(F)C(F)(F)C(F)(F)C(F)(F)C(F)(F)C(F)(F)C(F)(F)C(F)(F)C(F)(F)C(F)(F)F`, the outcome was inactive.

With `COc1ccc(C=O)cc1OC`, the compound was called inactive.

Consider `CCC(=O)c1ccccc1`, for which the result was inactive.

Take `CC(=O)C(Cl)C(=O)N(C)C` (stereo not given): the result was inactive.

`O=C(c1ccccc1)C(Cl)Cl`: the call was inactive.

On to `CC12CC1(C)C(=O)N(c1cc(Cl)cc(Cl)c1)C2=O` (stereo not given), for which the call was inactive.

Regarding `Cl/C=C/Cl`, the call was inactive.

As for `CCC(=O)C(CC(C)N(C)C)(c1ccccc1)c1ccccc1` (stereo not given), the outcome was inactive.

`CC(=O)OC(c1ccccc1)C(Cl)(Cl)Cl` (stereo not given): the call was inactive.

On to `Oc1ccc(-c2ccccc2)cc1`, for which the call was inactive.

Consider `O=C/C=C/c1ccccc1`, for which the outcome was inactive.

As for `ClC(Cl)=C(Cl)C(Cl)=C(Cl)Cl`, the result was inactive.

For `O=C1C(Cl)=C(Cl)C(=O)c2ccccc21`, the call was inactive.

Take `ClC1=C(Cl)[C@]2(Cl)[C@H]3[C@H]([C@H]4C=C[C@H]3C4)[C@@]1(Cl)C2(Cl)Cl`: the outcome was inactive.

For `CCOC(=O)CP(=O)(OCC)OCC`, the compound was classed as inactive.

Consider `Clc1ccc(COC(Cn2ccnc2)c2ccc(Cl)cc2Cl)cc1` (stereo not given), for which the compound was called inactive.

`C=CC(=O)N(C)C`: the result was inactive.

In the case of `CC(C)(C)CC(C)(C)c1ccc(O)cc1`, the compound was classed as inactive; the AC50 was 26.7 µM (active) and 58.4 µM (active) and 53.9 µM (active).

Take `Nc1cccc(Cl)c1`: the result was inactive.

Take `CC1(C)Cc2cccc(O)c2O1`: the call was inactive.

For `Nc1ccc(Cl)cc1C(=O)c1ccccc1`, the compound was called inactive.

Regarding `Nc1ccc(-c2ccc(N)c(Cl)c2)cc1Cl`, the outcome was inactive.

Consider `CNC(=O)O/N=C/C(C)(C)S(C)=O` (stereo not given), for which the compound was called inactive.

As for `N#Cc1ccccn1`, the result was inactive.

Turning to `Oc1c(I)cc(I)cc1I`, the outcome was inactive.

Take `Cc1ccccc1C(=O)Nc1cccc(OC(C)C)c1`: the compound was called inactive.

On to `C[C@@H]1C[C@@H]([C@H](O)CC2CC(=O)NC(=O)C2)C(=O)[C@@H](C)C1`, for which the result was inactive.

As to `CC(=[OH+])/C=C(/C)[O-].CC(=[OH+])/C=C(/C)[O-].CC(=[OH+])/C=C(/C)[O-].[Al]`, the compound was classed as inactive.
